# Assay outcomes from PubChem BioAssay.
# SW480 rereplic – inducers of DNA re-replication in SW480 colon cancer cells. SW480 DNA re-replication, Hoechst DNA content imaging, 48 h. Potency, µM (doses to about 46.1 µM), for the others: at the highest dose re-replication activation, hits mostly activators. 340,000 compounds, 1.8% hits. AID 624297; also: % of control where 0% means no effect; nearly all actives have a fitted effect of over 55% in size
#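 Treated cells incubate 48 hr (37 C, 5% CO2), are stained 40 min with Hoechst, and nuclear fluorescence is enumerated; a rise in nuclei with high DNA signal marks re-replication.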
# KB-3-1 tox – KB-3-1 parental cell cytotoxicity; KB-3-1 viability, CellTiter-Glo ATP luminescence, 72 h; AID 1347075; 400,000 compounds, 1.4% hits; Potency, µM (series often up to 46.1 µM), usual class: cytotoxic; also: % is scaled to controls: 0 for no effect and ±100 for the full control effect; nearly all actives have a fitted effect of over 60% in size
#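 Parental KB-3-1 viability, qHTS format: 72 h compound exposure, 37 °C; CellTiter-Glo; media-only wells and DMSO plates as controls; concentration-effect fits on corrected data.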
# RGS4 inhibitor – blocks human RGS4-accelerated GTP hydrolysis. Transcreener GDP fluorescence polarization, RGS4-accelerated GTP hydrolysis. 390,000 compounds, 0.039% hits. P49798. AID 504845. Potency, µM (titrated, usually from 114 µM), for inactives: at the top dose activity change, negative = inhibition, most hits filed as inhibitors; also: % is scaled to controls: 0 for no effect and ±100 for the full control effect; nearly all actives have a fitted effect of over 75% in size
# Target sequence (P49798 whole entry, looked up): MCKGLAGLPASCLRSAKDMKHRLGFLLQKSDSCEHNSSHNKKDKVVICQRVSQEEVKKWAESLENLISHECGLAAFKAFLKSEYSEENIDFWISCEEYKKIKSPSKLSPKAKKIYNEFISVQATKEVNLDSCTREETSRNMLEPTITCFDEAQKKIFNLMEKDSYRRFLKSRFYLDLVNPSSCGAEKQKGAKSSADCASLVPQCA
#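 MLSMR compounds (23 nl, pin-transferred) preincubated 10 min at room temperature with a 500nM (2x) first reagent, then RGS4 at 900nM (2x) plus Transcreener GDP mix added; fluorescence polarization (620/688 nm) read before and after 90 min at 30 °C.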
# KB-V1 cytotox – KB-V1 MDR subline cytotoxicity. 400,000 compounds, 3.4% hits. AID 1347076. KB-V1 MDR cells viability, CellTiter-Glo, 72 h. Potency, µM (doses to about 46.1 µM), most hits filed as cytotoxic; also: % is scaled to controls: 0 for no effect and ±100 for the full control effect; nearly all actives have a fitted effect of over 60% in size
#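 qHTS viability screen in drug-selected KB-V1 MDR cells: 72 h compound treatment at 37 degrees C, ATP luminescence end point.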
# TSG101-PTAP inh – blocks PTAP/TSG101 interaction to inhibit HIV-1 budding | Q99816 | Fluorescence polarization, FITC-PTAP peptide / Tsg101 binding | Potency, µM (doses to about 115 µM), without a hit: at the highest dose activity change, negative = inhibition, usual class: inhibitors | 340,000 tested, under 10 active | AID 493005; active = well fitted inhibition curve with a large enough effect in the main read-out, with a control signal flat, not every such curve was filed as active; inconclusive = small, poorly fitted or top-dose-only effect, or effect the other way, or a change in a side signal; inactive = no such curve, though single readings can be large or run the other way; also: % of control where 0% means no effect
# Target sequence (Q99816 whole entry, looked up): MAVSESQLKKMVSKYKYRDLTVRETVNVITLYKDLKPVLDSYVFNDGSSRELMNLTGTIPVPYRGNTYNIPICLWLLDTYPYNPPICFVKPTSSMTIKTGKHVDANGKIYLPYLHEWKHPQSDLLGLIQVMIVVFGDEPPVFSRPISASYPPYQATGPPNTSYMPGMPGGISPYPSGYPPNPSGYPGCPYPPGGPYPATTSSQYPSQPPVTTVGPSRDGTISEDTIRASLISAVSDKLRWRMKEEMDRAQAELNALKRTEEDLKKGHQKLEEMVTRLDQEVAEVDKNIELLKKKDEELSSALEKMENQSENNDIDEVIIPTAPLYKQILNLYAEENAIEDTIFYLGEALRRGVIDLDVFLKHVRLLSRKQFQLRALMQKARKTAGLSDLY
#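 Fluorescence polarization binding of Tsg101 binding domain (10 uM final) to FITC-labeled PTAP peptide (50 nM final) in HEPES pH 7.5 buffer with NaCl, Tween 20, EDTA, TCEP. Compounds added before peptide; binding 20 min at RT.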
# MCF10A rereplic – inducers of DNA re-replication in MCF 10A breast cells | MCF 10A DNA re-replication, Hoechst nuclear intensity, 48 h | Potency, µM (doses to about 46.1 µM), inactives show at the highest dose activity, positive = re-replication, actives largely listed as activators | AID 624296 | 350,000 compounds, 2.9% hits; also: % of control where 0% means no effect; nearly all actives have a fitted effect of over 50% in size
# * = called active by the depositor; i = inactive; ? = inconclusive; . = not tested or not shown; ! = repeats disagree; [ ] = remark or other dose. Hits are enriched below; roughly 6.6% of the tested compounds scored in any of these assays. Unless noted, calls follow the shape of the dose curve; as a rule, active = well fitted curve in the direction sought with a large enough effect; inconclusive = small, poorly fitted or top-dose-only effect, or another doubt; inactive = no such curve, though single readings can be large; an effect the other way counts as inactive or inconclusive. Potency is read from the fitted curve at half-maximal effect.
SMILES,SW480 rereplic,KB-3-1 tox,RGS4 inhibitor,KB-V1 cytotox,TSG101-PTAP inh,MCF10A rereplic
COc1ccccc1-c1sc2ccccc2c1-c1ccc(O)cc1,16µM*,i,17%,i,-1%,?
CCOCCc1nnc(NC(=O)C(C)Oc2ccccc2)s1 (centres undefined),-5%,i,10%,?,-13%,-2%
COc1ccc(/C=N/NC(=O)c2cccnc2)cc1COc1ccc(NC(C)=O)cc1,8.2µM*,i,-3%,?,-1%,4.1µM*
Cn1c(=O)n(CCc2ccccc2)c(=O)c2c1nc1n2CCN1c1ccc(Cl)cc1,.,.,1%,.,.,.
COc1ccccc1CNC(=O)CCC1N=C2c3ccccc3N=C(SCC(N)=O)N2C1=O (centres undefined),.,i,-3%,i,.,.
COc1ccc(C(=O)/C=C/C(=O)N(CC(=O)NC2CCCCC2)Cc2cccs2)c(O)c1,?,?,?,?,-6%,18µM*
COc1cc(Cl)c(C)cc1NC(=O)CSCc1nc(-c2ccc(OC)c(OC)c2)no1,.,.,-11%,.,.,.
Cc1ccc(S(=O)(=O)N/N=C\c2ccc3c(c2)OCO3)cc1,21%,i,-9%,i,-1%,-3%
O=C1CC(N2CCN(C/C=C/c3ccccc3)CC2)C(=O)N1Cc1ccc(N2CCCC2=O)cc1 (centres undefined),-1%,?,-14%,10µM*,-7%,8%
C/C1=C2/[N-]C(C(CC(N)=O)[C@@]2(C)CCC(=O)NCC(C)OP(=O)([O-])O[C@H]2[C@@H](O)[C@@H](n3cnc4cc(C)c(C)cc43)O[C@@H]2CO)[C@]2(C)N=C(/C(C)=C3N=C(/C=C4N=C1C(CCC(N)=O)C\4(C)C)[C@@H](CCC(N)=O)[C@]\3(C)CC(N)=O)[C@@H](CCC(N)=O)[C@]2(C)CC(N)=O.CC(=O)O.[Co] (some centres undefined),0%,.,.,.,.,-4%
COc1ccc(CCCNC(=O)C2Cc3c(-c4cccc(C(C)=O)c4)ccnc3O2)cc1 (centres undefined),.,6.5µM*,.,21µM*,.,.
CCOC(=O)C1CCN(C(=O)c2sc3nc(-c4ccc(F)cc4)cn3c2C)CC1,-10%,i,8%,23µM*,-2%,3%
Cc1cnc(NC(=O)c2ccc3c(c2)OCCO3)s1,4.1µM*,5.8µM*,-5%,?,-2%,2.9µM*
COc1cc(C)ccc1OCCSc1nc2ccc(NC(=O)c3cccs3)cc2s1,.,i,-4%,i,.,.
Cc1nc2ccc(S(=O)(=O)N(CC(=O)Nc3ccc(F)cc3F)Cc3ccccc3)cc2s1,.,i,13%,i,.,.
COc1ccc(-c2nn(C)c(=O)c3ccccc23)cc1NC(=O)Cn1nc(C)c2ccccc2c1=O,28%,i,-49%,21µM*,-6%,16%
Cc1csc(SC(C)c2nc3scc(-c4ccccc4)c3c(=O)[nH]2)n1 (centres undefined),-29%,?,14%,9.2µM*,-5%,?
Cc1ccc(C2C(=O)N(C3CCCC3)CC(=O)N2C2CCCCC2)cc1 (centres undefined),3%,i,-3%,2.9µM*,-3%,7%
Cc1ccc(S(=O)(=O)N(C)c2ccc(C(=O)NCc3cccnc3)cc2)cc1,-21%,i,27%,i,-2%,5%
COc1cccc(OCC(=O)N(C)Cc2nc(-c3cccc(C)c3)no2)c1,-7%,i,0%,23µM*,-1%,4%
Cc1ccc(Cl)cc1N1CCN(C(=O)CCCn2c(=O)[nH]c3ccc(Br)cc3c2=O)CC1,.,i,1%,?,.,.
COc1ccc(CCNC(=O)CCN2C(=O)C(C)Oc3ccc(C)cc32)cc1OC (centres undefined),0%,i,-11%,8.2µM*,-5%,0%
CN1c2ccccc2C(=O)N2CCc3c([nH]c4ccccc34)C21 (centres undefined),.,.,18%,.,.,.
O=C1C=CC(=O)c2c(O)c(N3CCN(CCOCCO)CC3)c(Br)c(O)c21,?,5.2µM*,?,4.1µM*,-3%,3%
O=C(C[n+]1ccccc1)Nc1ccccc1C(=O)O,-4%,i,-2%,i,-7%,?
SMILES,SW480 rereplic,KB-3-1 tox,RGS4 inhibitor,KB-V1 cytotox,TSG101-PTAP inh,MCF10A rereplic
Cc1ccc(S(=O)(=O)N(Cc2ccccc2)c2ccccc2C(=O)NCc2cccnc2)cc1,?,?,-25%,23µM*,-2%,-4%
CCn1cc(C(=O)N(C)c2ccc(C(C)C)cc2)c2cc(OC)c(OC)cc2c1=O,.,i,23%,i,.,.
Cc1ccc(NC(=O)C2CCCC2)cc1Cl,6%,i,-5%,i,0%,4%
COc1ccc2c(C)cc(SCC(=O)Nc3cccnc3Cl)nc2c1,?,i,13%,?,3%,?
O=C(CN1C(=O)COc2ccc(Cl)cc21)Nc1ccc(F)cc1,.,i,-9%,i,.,.
O=C(O)CC(SCC(=O)Nc1ccc(Cl)c(S(=O)(=O)N2CCOCC2)c1)C(=O)O (centres undefined),-14%,i,-17%[56.9 µM],i,-7%,-1%
Cc1cccc(NC(=O)c2c(C)cc(C)nc2SCC(=O)Nc2c(C)cc(C)cc2C)c1,.,i,-12%,i,.,.
COc1ccc(C[C@H]2CN3C(=NC[C@@H]3Cc3ccc(O)cc3)N2CCNC(=O)c2ccc(C)c(Br)c2)cc1,-19%,16µM*,0%,i,-5%,5%
Cc1c(C(=O)NCc2ccc(C(C)C)cc2)sc(=O)n1Cc1cccc(F)c1,.,i,.,i,.,.
Fc1ccccc1N1CCN(c2c3c(nc4nncn24)CCC3)CC1,.,i,11%,?,.,.
CCCN(CC(=O)Nc1ccccc1C)C(=O)COc1c(C)cccc1C,3%,i,3%,i,0%,-3%
CCOc1ccc(NC(=S)Nc2ccc(OC)cc2)cc1,6%,i,-25%,i,1%,-4%
O=c1[nH]c(NCCO)nc2c1C1(CCCC1)Cc1ccccc1-2,-1%,i,0%,i,-6%,?
O=C(Nc1ccccn1)c1ccc(S(=O)(=O)c2ccc(Cl)cc2)cc1,9%,?,-13%,7.3µM*,0%,0%
CCN(c1ccc(C)c(C)c1)S(=O)(=O)c1ccc2c(c1)CCN2C(=O)CCC(=O)O,?,i,-30%,i,-1%,21µM*
CN(/N=C/c1ccc(Br)o1)C1=NS(=O)(=O)c2ccccc21,?,i,-40%,i,-5%,23µM*
O=C(CN1CCN(Cc2ccccc2)CC1)NCc1ccccc1Cl,-3%,i,20%,i,1%,4%
O=C(Cn1c(=O)n(Cc2ccco2)c(=O)c2sc3ccccc3c21)Nc1ccc(F)cc1F,.,i,-21%,i,.,.
C=CS(=O)(=O)c1c2cc(OC)ccc2nc2ccc(OC)cc12,21µM*,?,?,21µM*,?,?
Cc1cccc(OCCCC(=O)Nc2nc3ccccc3[nH]2)c1,15%,?,-3%,21µM*,-3%,9%
